Read-out in experiment [1]: Monokine induced gamma interferon (MIG), CXCL9 (gene 4283)
Nature of the experiment: BSK_SAg_MIG: BioMAP Diversity Plus: SAg Assay for Monokine induced gamma interferon (MIG) Biomarker Activity (AID 2283092). As to conditions: primary human HUVEC with PBMC; actives raise or lower the signal. The procedure, abridged: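 HUVEC plus human PBMC co-culture, chemicals dosed and MIG (CXCL9) quantified by ELISA at 24 h. Bidirectional curve fitting against DMSO as negative control and baseline, so both gain and loss of signal count as activity.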

Experiment [2] can be described thus: BSK_SAg_PBMCCytotoxicity: PBMC Cytotoxicity Assessment in the BioMAP Diversity Plus: SAg Assay (AID 2283093).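 Also: PBMC viability measured as Alamar Blue reduction fluorescence at 546/580 nm; fitted both ways against DMSO so a hit may be loss or gain of signal.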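 As to AC50: PBMC superantigen activated with SEB plus TSST-1 one hour after compound addition.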 The following applies: primary human HUVEC with PBMC. The method, boiled down:
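HUVEC/PBMC co-culture; PBMC exposed to chemical 1 h before SEB and TSST-1 activation (20 ng/mL each), incubated 90 h, then Alamar Blue 6 h, fluorescence 546/580 nm. Bidirectional fit versus DMSO baseline.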

Read-out in experiment [3]: Interleukin-8 (IL8), CXCL8 (gene 3576)
The experiment in a line: BSK_SAg_IL8: BioMAP Diversity Plus: SAg Assay for Interleukin-8 (IL8) Biomarker Activity (AID 2283094). The following applies: primary human HUVEC with PBMC; actives raise or lower the signal. The method, boiled down:
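Human umbilical vein endothelial cells co-cultured with PBMC, stimulated with superantigen; IL-8 measured by ELISA 24 h after chemical dosing. Bidirectional fitting versus DMSO; SRB staining in parallel cultures tracks cytotoxicity.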

Experiment [4] is described as follows: BSK_SAg_Proliferation: Cell Proliferation Assessment in the BioMAP Diversity Plus: SAg Assay (AID 2283095). As to conditions: primary human HUVEC with PBMC. The method, boiled down: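 Human umbilical vein endothelial cells co-cultured with PBMC; sulforhodamine B total-protein staining (0.1% SRB after 10% TCA fixation, absorbance 560 nm) at 96 h in sub-confluent culture. Fitted bidirectionally against DMSO.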

Experiment [5] in a line: BSK_SAg_SRB: Viability Assessment in the BioMAP Diversity Plus: SAg Assay (AID 2283096).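 Also: cells read one day after compound addition; hits may be either gain or loss of signal compared with DMSO.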 As to conditions: primary human HUVEC with PBMC. The method, boiled down:
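Human umbilical vein endothelial cells co-cultured with PBMC, read 24 h after compound dosing. Total protein measured by sulforhodamine B staining (0.1% SRB after 10% TCA fixation, absorbance 560 nm); bidirectional fit versus DMSO baseline.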

Active and inactive are the calls of the source. The calls were made as follows: active = hit-call score of the fitted dose curve at least 0.9, where 1 is the maximum; inactive = score below 0.9.

By AC50 is commonly meant the concentration at which the activity in the assay is half-maximal. `CCCCC(CC)COC(=O)CC(C(=O)OCC(CC)CCCC)S(=O)(=O)O` (centres undefined): the AC50 in experiment [1] is 38 µM (active); in experiment [2], 34.8 µM (active); in experiment [3], 33.6 µM (active); in experiment [4] it was 32.5 µM (active); in experiment [5], 36.2 µM (active).
For `CCCCCCCC=O`, the outcome in experiment [1], in experiment [2], in experiment [3], in experiment [4] and in experiment [5] was inactive.
In the case of `Cc1nc(C)nc(N2C[C@@H](C)N(c3ccnc([C@@H](C)O)n3)[C@@H](C)C2)n1`, the outcome in experiment [1], in experiment [2], in experiment [3], in experiment [4] and in experiment [5] was inactive.
For `COCCOC[C@H](CC1(C(=O)NC2CCC(C(=O)O)CC2)CCCC1)C(=O)Oc1ccc2c(c1)CCC2` (some centres undefined), the result in experiment [1], in experiment [2], in experiment [3], in experiment [4] and in experiment [5] was inactive.
Take `Cc1ccc2ncccc2c1`: the result in experiment [1], in experiment [2], in experiment [3], in experiment [4] and in experiment [5] was inactive.
Take `CCCCc1ccc2c(n1)[C@@H](c1ccc(OC)cc1C[C@H](C)C(=O)O)[C@H](C(=O)O)[C@H]2c1ccc2c(c1)OCO2`: the result in experiment [1], in experiment [2], in experiment [3], in experiment [4] and in experiment [5] was inactive.
Take `CCCCCC(=O)O`: the result in experiment [1], in experiment [2], in experiment [3], in experiment [4] and in experiment [5] was inactive.
On to `CC(CO)OC(C)CO` (centres undefined) (tested in a mixture with another compound), for which the outcome in experiment [1], in experiment [2], in experiment [3], in experiment [4] and in experiment [5] was inactive.
On to `NCCO`, for which the outcome in experiment [1], in experiment [2], in experiment [3], in experiment [4] and in experiment [5] was inactive.
As to `NS(=O)(=O)c1cc2c(cc1Cl)NCNS2(=O)=O`, the outcome in experiment [1], in experiment [2], in experiment [3], in experiment [4] and in experiment [5] was inactive.
Turning to `CCCCCCOCCO`, the outcome in experiment [1], in experiment [2], in experiment [3], in experiment [4] and in experiment [5] was inactive.
Consider `Cc1cccc(Nc2cc(Cl)nc(SCC(=O)O)n2)c1C`, for which the outcome in experiment [1], in experiment [2], in experiment [3], in experiment [4] and in experiment [5] was inactive.
With `COc1ccc(C)cc1N`, the result in experiment [1], in experiment [2], in experiment [3], in experiment [4] and in experiment [5] was inactive.
Take `Cc1cc(=O)[nH]c(=S)[nH]1`: the result in experiment [1], in experiment [2], in experiment [3], in experiment [4] and in experiment [5] was inactive.
As for `COC(=O)c1ccc(O)cc1`, the result in experiment [1], in experiment [2], in experiment [3], in experiment [4] and in experiment [5] was inactive.
`CC1(C)NC(=O)NC1=O`: the result in experiment [1], in experiment [2], in experiment [3], in experiment [4] and in experiment [5] was inactive.
For the compound `OC[C@@H](O)[C@@H](O)[C@H](O)[C@H](O)CO`, the outcome in experiment [1], in experiment [2], in experiment [3] and in experiment [4] was inactive.
As for `CC(C)(C)c1cc(O)c(C(C)(C)C)cc1O`, the result in experiment [1], in experiment [3] and in experiment [5] was inactive. Besides, the AC50 in experiment [2] is 8.8 µM (active); in experiment [4], 27.8 µM (active).
As to `CN1CCN(Cc2cc(-c3ccc4[nH]c(=O)oc4c3)co2)[C@@H](c2ccc(F)cc2)C1`, the result in experiment [1] and in experiment [5] was inactive. In addition, the figures for the AC50 in experiment [2], in experiment [3] and in experiment [4] were 28.1 µM (active), 9.71 µM (active) and 30.7 µM (active), respectively.
As to `CCc1c(C(=O)NN2CCCCC2)nn(-c2ccc(Cl)cc2Cl)c1-c1ccc(Br)cc1`, the AC50 was 9.99 µM (active) in experiment [1]; 11.8 µM (active) in experiment [2]; 7.03 µM (active) in experiment [3]; 7.06 µM (active) in experiment [4]; 8.32 µM (active) in experiment [5].
For `Cc1ccc(N(C)C)cc1`, the result in experiment [1], in experiment [2], in experiment [3], in experiment [4] and in experiment [5] was inactive.
Turning to `CCCCCCCCCCCCCCCCCC(=O)O`, the outcome in experiment [1], in experiment [3] and in experiment [5] was inactive. For the same compound, the AC50 in experiment [2] was 26.7 µM (active); in experiment [4], 24.1 µM (active).
As to `CCCCCCCCCCO`, the result in experiment [1], in experiment [2], in experiment [3], in experiment [4] and in experiment [5] was inactive.
For the compound `Cc1oc(-c2ccccc2)nc1CCOc1cccc2c1ccn2CCC(=O)O`, the result in experiment [1], in experiment [2], in experiment [3], in experiment [4] and in experiment [5] was inactive.
Take `O=c1c(O)c(-c2ccc(O)c(O)c2)oc2cc(O)cc(O)c12`: the result in experiment [1] and in experiment [3] was inactive. Also, the concentration at half-maximal activity (AC50) in experiment [2] was 13 µM (active); in experiment [4], 28.6 µM (active); in experiment [5] it was 31 µM (active).
For `CCCCCCCCCCCC(=O)OC`, the outcome in experiment [1], in experiment [3], in experiment [4] and in experiment [5] was inactive. Further, the AC50 in experiment [2] was 20 µM (active).
As for `CC(C)c1ccc(C(=O)N=C(N)N)cc1S(C)(=O)=O`, the result in experiment [1], in experiment [2], in experiment [3], in experiment [4] and in experiment [5] was inactive.
In the case of `COc1cc(C=O)ccc1O`, the result in experiment [1], in experiment [2], in experiment [3], in experiment [4] and in experiment [5] was inactive.
Turning to `CCOC(=O)C(C)(C)Oc1ccc(Cl)cc1`, the outcome in experiment [1], in experiment [2], in experiment [3], in experiment [4] and in experiment [5] was inactive.
As for `Cc1ccc(C(C)C)c(O)c1`, the outcome in experiment [1], in experiment [2], in experiment [3], in experiment [4] and in experiment [5] was inactive.
For the compound `CCCCCCCCCCC`, the result in experiment [1], in experiment [2], in experiment [3], in experiment [4] and in experiment [5] was inactive.
For the compound `Cc1ccccc1Cl`, the result in experiment [1], in experiment [2], in experiment [3], in experiment [4] and in experiment [5] was inactive.
Turning to `CCCCN(CCCC)CCCC`, the outcome in experiment [1], in experiment [2], in experiment [3], in experiment [4] and in experiment [5] was inactive.
Take `C=CCc1ccc(O)c(OC)c1`: the outcome in experiment [1], in experiment [2], in experiment [3], in experiment [4] and in experiment [5] was inactive.
Turning to `CCNc1cccc(C)c1`, the outcome in experiment [1], in experiment [2], in experiment [3], in experiment [4] and in experiment [5] was inactive.
Consider `CCCCCCCCCCCCCO`, for which the outcome in experiment [1] and in experiment [4] was inactive. Moreover, the AC50 is 33.2 µM (active) in experiment [2], 38 µM (active) in experiment [3] and 37.5 µM (active) in experiment [5].
Consider `O=[N+]([O-])C(CO)(CO)CO`, for which the outcome in experiment [1], in experiment [2], in experiment [3] and in experiment [5] was inactive. Besides, the AC50 in experiment [4] was 17.8 µM (active).
Consider `Nc1ccc(S(=O)(=O)c2ccc(N)cc2)cc1`, for which the result in experiment [1], in experiment [2], in experiment [3], in experiment [4] and in experiment [5] was inactive.
Consider `Oc1ccc2ccccc2c1N=Nc1ccccc1`, for which the outcome in experiment [1], in experiment [2], in experiment [3] and in experiment [5] was inactive. Further, the AC50 in experiment [4] is 12.2 µM (active).
Consider `CN[C@H]1CC[C@@H](c2ccc(Cl)c(Cl)c2)c2ccc(S(N)(=O)=O)cc21`, for which the AC50 in experiment [1] is 31.2 µM (active); in experiment [2] it was 20.5 µM (active); in experiment [3], 13.8 µM (active); in experiment [4], 12.4 µM (active); in experiment [5], 28.8 µM (active).
Take `Nc1nc(N)c2nc(CNc3ccc(C(=O)N[C@@H](CCC(=O)O)C(=O)O)cc3)cnc2n1`: the outcome in experiment [1], in experiment [2], in experiment [3] and in experiment [5] was inactive. Moreover, the AC50 in experiment [4] is 3.22 µM (active).
For `CN1CCCC1=O`, the result in experiment [1], in experiment [2], in experiment [3], in experiment [4] and in experiment [5] was inactive.
Regarding `CCCc1cc(=O)[nH]c(=S)[nH]1`, the outcome in experiment [1], in experiment [2], in experiment [3], in experiment [4] and in experiment [5] was inactive.
Consider `CNC(=O)[C@H]1O[C@@H](n2cnc3c(NCc4cc(Cl)ccc4OCc4cc(C)no4)ncnc32)[C@H](O)[C@@H]1N`, for which the outcome in experiment [1], in experiment [2], in experiment [3], in experiment [4] and in experiment [5] was inactive.
On to `C[C@]12C=CC(=O)C=C1CC[C@@H]1[C@@H]2C(=O)C[C@@]2(C)[C@H]1CC[C@]2(O)C(=O)CO`, for which the outcome in experiment [1], in experiment [2], in experiment [3], in experiment [4] and in experiment [5] was inactive.
Take `NCC1(Cc2noc(=O)[nH]2)CCCCC1`: the result in experiment [1], in experiment [2], in experiment [3], in experiment [4] and in experiment [5] was inactive.

(Values after PubChem BioAssay (EPA / NIEHS).)
